Measurements from PubChem BioAssay (EPA / NIEHS).
Results filed as inconclusive are left out. A structure can be active in one record and inactive in another. Activity calls are given as the source filed them. The calls were made as follows, unless noted: active = hit-call score of the fitted dose curve at least 0.9, where 1 is the maximum; inactive = score below 0.9.

Columns and labels:
[1] = ATG_M_06_TRANS: Attagene TRANS-FACTORIAL HepG2 Assay for M06 Transcription Factor (Internal Marker) (AID 2282983; active = hit-call score of the fitted dose curve at least 0.9, where 1 is the maximum); conditions: HepG2 Attagene TRANS M06 internal marker reporter
In short: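 HepG2 cells transiently transfected with GAL4-UAS multiple reporter units, dosed 24 h. Reporter RNA reverse-transcribed, PCR-amplified, 6-FAM-labeled, HpaI-digested and quantified by capillary electrophoresis; this internal-marker signal fitted upward relative to DMSO.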

[2] = ATG_M_32_TRANS: Attagene TRANS-FACTORIAL HepG2 Assay for M32 Transcription Factor (Internal Marker) (AID 2282984; active = hit-call score of the fitted dose curve at least 0.9, where 1 is the maximum); conditions: HepG2 Attagene TRANS M32 internal marker reporter
In short: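 HepG2 cells transiently transfected with GAL4-UAS reporter units, dosed for 24 hours. Reporter mRNA quantified by RT-PCR, 6-FAM labelling, HpaI digestion and capillary electrophoresis; internal-marker signal fitted upward relative to DMSO.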

[3] = molecular target: Transcriptional activator Myb (Homo sapiens) (UniProt P10242); assay: ATG_Myb_CIS: Attagene CIS-FACTORIAL HepG2 Assay for human Myeloblastosis (Myb) Proto-Oncogene Transcription Factor (AID 2282986); conditions: HepG2 Attagene CIS-FACTORIAL Myb reporter transcription; actives raise or lower the signal
In short: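 Reporter transcript levels, quantified by fluorescent RT-PCR and capillary electrophoresis, serve as the read-out. Transfected HepG2 cells carrying cis-promoter reporter units are dosed for 24 hours, and curves are fitted bidirectionally against DMSO controls.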

[4] = molecular target: Nuclear respiratory factor 1 (Homo sapiens) (UniProt Q16656); assay: ATG_NRF1_CIS: Attagene CIS-FACTORIAL HepG2 Assay for human Nuclear Respiratory Factor 1 (NRF1) Orphan Gene (AID 2282987); conditions: HepG2 NRF1 cis-element reporter, Attagene multiplex; actives raise or lower the signal
In short: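 Multiplexed cis-reporter assay, HepG2 cells, 24 h treatment. Total RNA → oligo(dT) RT → PCR with reporter-specific primers → 6-FAM primer extension → HpaI cut → CE. Bidirectional fit vs DMSO.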

[5] = ATG_NFI_CIS: Attagene CIS-FACTORIAL HepG2 Assay for human Nuclear Factor I (NFI) (AID 2282989); conditions: HepG2 cis-regulatory reporter, NFI response element transcription; actives raise or lower the signal
In short: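 Reporter transcription driven by endogenous transcription factors in HepG2 cells; 24 h treatment. Quantitation by labelled RT-PCR fragments on capillary electrophoresis, gain- or loss-of-signal relative to DMSO.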

[6] = molecular target: Myc proto-oncogene protein (Homo sapiens) (UniProt P01106); assay: ATG_Myc_CIS: Attagene CIS-FACTORIAL HepG2 Assay for human Myelocytomatosis (Myc) Proto-Oncogene Transcription Factor (AID 2282990); conditions: HepG2, Attagene cis-reporter transcription factor activity; actives raise or lower the signal
In short: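 Fluorescence intensity of reporter-specific cDNA fragments, separated by capillary electrophoresis, gives the signal. Transfected HepG2 cells carrying cis-promoter reporter constructs are incubated with compound for 24 h; DMSO serves as baseline.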

[7] = ATG_NF_kB_CIS: Attagene CIS-FACTORIAL HepG2 Assay for human Nuclear Factor Kappa B (NF-kB) (AID 2282991); conditions: HepG2 Attagene cis-factorial NF-kB reporter mRNA; actives raise or lower the signal
In short: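 Transient MRTU transfection of human HepG2 liver cells → 24 h chemical exposure → total RNA, oligo(dT) RT → PCR, 6-FAM primer extension, HpaI digest 2 h 37 C → CE fragment analysis. Bidirectional fitting, DMSO negative control.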

[8] = ATG_NRF2_ARE_CIS: Attagene CIS-FACTORIAL HepG2 Assay for human Nuclear Factor Erythroid 2 Related Factor 2 (NFR2) response to Antioxidant Response Elements (ARE) (AID 2282992); conditions: HepG2 Attagene ARE/NRF2 reporter, transcription factor activity; actives raise or lower the signal;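 as to AC50: reporter mRNA level measured by RT-PCR and capillary electrophoresis fluorescence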
In short: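 Transient MRTU transfection of HepG2; 24 h compound exposure; TriZol RNA, RT with oligo(dT), PCR, 6-FAM primer extension, HpaI cut, CE. Bidirectional fit vs DMSO.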

[9] = ATG_Oct_MLP_CIS: Attagene CIS-FACTORIAL HepG2 Assay for human Octamer-Binding Transcription Factor (Oct) (AID 2282993); conditions: HepG2 Attagene cis-factorial Oct reporter, mRNA; actives raise or lower the signal
In short: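 Transfected HepG2 cells, 24 h treatment. Reporter mRNA quantified by RT-PCR–capillary electrophoresis; bidirectional fitting against DMSO.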

[10] = molecular target: Cellular tumor antigen p53 (Homo sapiens) (UniProt P04637); assay: ATG_p53_CIS: Attagene CIS-FACTORIAL HepG2 Assay for human p53 Transcription Factor (AID 2282994); conditions: HepG2 p53 cis-element reporter, Attagene mRNA; actives raise or lower the signal
In short: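 HepG2, transient MRTU transfection (cis promoter elements, endogenous TFs); 24 h dosing; RNA isolation, RT-PCR, 6-FAM primer extension, HpaI digest, CE fluorescence; bidirectional fit vs DMSO.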

[11] = molecular target: human Peroxisome Proliferator-activated Receptor alpha (PPARa), PPARA (gene 5465) (UniProt Q07869); assay: ATG_PPARa_TRANS: Attagene TRANS-FACTORIAL HepG2 Assay for human Peroxisome Proliferator-activated Receptor alpha (PPARa) (AID 2283001; active = hit-call score of the fitted dose curve at least 0.9, where 1 is the maximum;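 as to AC50: potency for gain of reporter signal over DMSO so agonist or activator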)
In short: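 HepG2 cells transiently transfected with multiplexed GAL4-UAS reporters driven by exogenous chimeric NR-Gal4 proteins; reporter mRNA measured after 24 h dosing. Read-out by RT-PCR, 6-FAM labelling, HpaI digestion and capillary electrophoresis; gain of signal versus DMSO.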

[12] = molecular target: Hepatocyte nuclear factor 4-alpha (Homo sapiens) (UniProt P41235); assay: ATG_HNF4a_TRANS: Attagene TRANS-FACTORIAL HepG2 Assay for human Hepatocyte Nuclear Factor 4 alpha (HNF4a) (AID 2282982; active = hit-call score of the fitted dose curve at least 0.9, where 1 is the maximum); conditions: HepG2 HNF4a transactivation reporter, mRNA readout
In short: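 HepG2 cells transiently transfected with HNF4a-Gal4 chimera and GAL4-UAS reporter units, dosed for 24 h. Reporter mRNA measured by RT-PCR, fluorescent primer extension and capillary electrophoresis; gain-of-signal fitted relative to DMSO.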

[13] = molecular target: Nuclear receptor subfamily 4 group A member 2 (Homo sapiens) (UniProt P43354); assay: ATG_NURR1_TRANS: Attagene TRANS-FACTORIAL HepG2 Assay for human Nuclear Receptor Related Protein 1 (NURR1) (AID 2282985; active = hit-call score of the fitted dose curve at least 0.9, where 1 is the maximum); conditions: HepG2 Attagene TRANS reporter, mRNA readout
In short: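 HepG2 cells transiently transfected with NURR1-Gal4 chimera and GAL4-UAS reporter units; after 24 hr compound exposure, reporter mRNA quantified by RT-PCR and capillary electrophoresis; gain of signal fitted against DMSO.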

[14] = molecular target: Oxysterols receptor LXR-beta (Homo sapiens) (UniProt P55055); assay: ATG_LXRb_TRANS: Attagene TRANS-FACTORIAL HepG2 Assay for human Liver X Receptor beta (LXRb) (AID 2282981; active = hit-call score of the fitted dose curve at least 0.9, where 1 is the maximum); conditions: HepG2 Attagene TRANS GAL4-LXRb reporter, mRNA
In short: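 HepG2 cells transiently transfected with GAL4-UAS reporter units for chimeric NR-Gal4 proteins, dosed for 24 h. Reporter transcripts measured by RT-PCR and capillary electrophoresis; gain-of-signal fitting relative to DMSO.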

[15] = BSK_3C_TissueFactor: BioMAP Diversity Plus: 3C Assay for Tissue Factor Biomarker Activity (AID 2282997); conditions: BioMAP 3C HUVEC, tissue factor biomarker readout; actives raise or lower the signal
In short: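 HUVEC were treated 24 h, then surface tissue factor measured by ELISA and fitted bidirectionally against DMSO. Parallel SRB total-protein staining assessed overt cytotoxicity at the same time point.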

[16] = BSK_3C_uPAR: BioMAP Diversity Plus: 3C Assay for Urokinase-type plasminogen activator receptor (uPAR) Biomarker Activity (AID 2282998); conditions: BioMAP 3C HUVEC, uPAR biomarker ELISA; actives raise or lower the signal
In short: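 Readout: ELISA for surface uPAR. System: human umbilical vein endothelial primary cells, 24 h after chemical exposure. Analysis: bidirectional fit, DMSO baseline.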

[17] = BSK_3C_VCAM1: BioMAP Diversity Plus: 3C Assay for Vascular cell adhesion molecule 1 (VCAM1) Biomarker Activity (AID 2282999); conditions: BioMAP 3C HUVEC, VCAM1 ELISA, cytokine-stimulated; actives raise or lower the signal
In short: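 Human umbilical vein endothelial cells (3C system), biomarker read by ELISA 24 h after dosing; bidirectional fit against DMSO baseline. Cytotoxicity tracked by SRB total-protein staining in parallel cultures at biomarker time.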

Hepatocyte nuclear factor 4-alpha (Homo sapiens), sequence (P41235 whole entry, looked up, the tested form may be a part): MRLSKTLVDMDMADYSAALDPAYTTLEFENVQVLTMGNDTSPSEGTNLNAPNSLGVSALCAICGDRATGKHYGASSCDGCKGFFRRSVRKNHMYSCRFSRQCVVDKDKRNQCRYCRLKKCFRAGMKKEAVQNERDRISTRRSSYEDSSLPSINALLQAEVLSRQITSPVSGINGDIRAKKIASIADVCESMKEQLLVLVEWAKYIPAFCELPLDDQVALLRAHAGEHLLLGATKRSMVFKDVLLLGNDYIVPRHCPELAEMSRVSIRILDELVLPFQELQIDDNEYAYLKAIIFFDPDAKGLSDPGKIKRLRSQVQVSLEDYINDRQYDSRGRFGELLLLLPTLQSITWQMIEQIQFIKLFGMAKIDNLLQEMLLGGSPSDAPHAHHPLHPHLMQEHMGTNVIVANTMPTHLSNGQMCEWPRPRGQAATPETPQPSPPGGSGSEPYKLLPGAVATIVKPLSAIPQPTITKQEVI
Myc proto-oncogene protein (Homo sapiens), sequence (P01106 whole entry, looked up, the tested form may be a part): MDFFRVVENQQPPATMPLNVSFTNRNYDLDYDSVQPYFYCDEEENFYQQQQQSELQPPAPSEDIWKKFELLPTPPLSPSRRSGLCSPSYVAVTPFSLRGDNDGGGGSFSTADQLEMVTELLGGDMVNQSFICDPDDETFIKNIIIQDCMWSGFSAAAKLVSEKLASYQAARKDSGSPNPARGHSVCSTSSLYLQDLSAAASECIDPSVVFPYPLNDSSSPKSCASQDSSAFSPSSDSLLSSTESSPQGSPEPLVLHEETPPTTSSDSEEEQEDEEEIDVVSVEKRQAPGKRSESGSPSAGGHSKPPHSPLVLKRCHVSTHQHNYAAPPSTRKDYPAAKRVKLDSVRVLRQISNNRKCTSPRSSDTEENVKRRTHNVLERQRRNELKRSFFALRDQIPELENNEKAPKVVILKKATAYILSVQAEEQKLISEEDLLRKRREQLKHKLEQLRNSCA
Oxysterols receptor LXR-beta (Homo sapiens), sequence (P55055 whole entry, looked up, the tested form may be a part): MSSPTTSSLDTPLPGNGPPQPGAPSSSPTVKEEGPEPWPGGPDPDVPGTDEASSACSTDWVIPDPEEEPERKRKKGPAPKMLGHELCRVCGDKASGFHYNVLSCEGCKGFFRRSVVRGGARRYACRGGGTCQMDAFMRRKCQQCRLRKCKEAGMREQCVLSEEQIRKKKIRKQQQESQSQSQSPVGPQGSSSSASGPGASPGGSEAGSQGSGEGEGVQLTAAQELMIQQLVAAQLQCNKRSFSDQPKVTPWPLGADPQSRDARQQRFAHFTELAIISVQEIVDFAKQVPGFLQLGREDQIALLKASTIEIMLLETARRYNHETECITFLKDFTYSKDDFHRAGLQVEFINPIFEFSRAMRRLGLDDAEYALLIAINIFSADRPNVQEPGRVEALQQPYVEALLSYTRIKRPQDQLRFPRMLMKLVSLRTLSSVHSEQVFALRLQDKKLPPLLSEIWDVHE
human Peroxisome Proliferator-activated Receptor alpha (PPARa), PPARA (gene 5465), sequence (Q07869 whole entry, looked up, the tested form may be a part): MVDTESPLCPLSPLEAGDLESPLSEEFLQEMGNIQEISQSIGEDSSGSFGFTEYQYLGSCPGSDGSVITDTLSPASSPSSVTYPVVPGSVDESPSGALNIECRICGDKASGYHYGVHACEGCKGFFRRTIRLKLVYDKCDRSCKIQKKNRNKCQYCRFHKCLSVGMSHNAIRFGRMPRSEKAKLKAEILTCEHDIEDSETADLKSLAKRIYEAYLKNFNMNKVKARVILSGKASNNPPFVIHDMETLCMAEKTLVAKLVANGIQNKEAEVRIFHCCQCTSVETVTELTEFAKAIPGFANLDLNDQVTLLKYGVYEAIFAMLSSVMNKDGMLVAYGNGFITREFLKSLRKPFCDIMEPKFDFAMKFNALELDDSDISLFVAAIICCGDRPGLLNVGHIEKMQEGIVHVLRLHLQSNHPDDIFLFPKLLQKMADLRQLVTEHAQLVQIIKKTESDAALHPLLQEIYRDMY
Nuclear receptor subfamily 4 group A member 2 (Homo sapiens), sequence (P43354 whole entry, looked up, the tested form may be a part): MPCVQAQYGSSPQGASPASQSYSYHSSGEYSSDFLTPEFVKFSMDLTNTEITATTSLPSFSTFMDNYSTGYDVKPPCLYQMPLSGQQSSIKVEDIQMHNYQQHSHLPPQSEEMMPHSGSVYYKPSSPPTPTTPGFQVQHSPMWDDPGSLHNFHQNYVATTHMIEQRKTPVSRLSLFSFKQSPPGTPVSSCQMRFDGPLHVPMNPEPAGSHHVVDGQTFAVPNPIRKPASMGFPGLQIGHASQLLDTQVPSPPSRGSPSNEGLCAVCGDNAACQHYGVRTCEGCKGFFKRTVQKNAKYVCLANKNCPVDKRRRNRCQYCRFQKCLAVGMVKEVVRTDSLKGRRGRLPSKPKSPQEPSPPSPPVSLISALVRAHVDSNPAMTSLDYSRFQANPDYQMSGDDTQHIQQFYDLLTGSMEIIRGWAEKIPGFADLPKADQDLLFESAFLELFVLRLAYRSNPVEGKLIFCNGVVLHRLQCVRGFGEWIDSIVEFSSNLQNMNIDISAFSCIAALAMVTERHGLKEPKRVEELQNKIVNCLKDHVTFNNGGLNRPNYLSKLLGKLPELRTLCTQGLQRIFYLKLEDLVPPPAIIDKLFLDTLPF
Nuclear respiratory factor 1 (Homo sapiens), sequence (Q16656 whole entry, looked up): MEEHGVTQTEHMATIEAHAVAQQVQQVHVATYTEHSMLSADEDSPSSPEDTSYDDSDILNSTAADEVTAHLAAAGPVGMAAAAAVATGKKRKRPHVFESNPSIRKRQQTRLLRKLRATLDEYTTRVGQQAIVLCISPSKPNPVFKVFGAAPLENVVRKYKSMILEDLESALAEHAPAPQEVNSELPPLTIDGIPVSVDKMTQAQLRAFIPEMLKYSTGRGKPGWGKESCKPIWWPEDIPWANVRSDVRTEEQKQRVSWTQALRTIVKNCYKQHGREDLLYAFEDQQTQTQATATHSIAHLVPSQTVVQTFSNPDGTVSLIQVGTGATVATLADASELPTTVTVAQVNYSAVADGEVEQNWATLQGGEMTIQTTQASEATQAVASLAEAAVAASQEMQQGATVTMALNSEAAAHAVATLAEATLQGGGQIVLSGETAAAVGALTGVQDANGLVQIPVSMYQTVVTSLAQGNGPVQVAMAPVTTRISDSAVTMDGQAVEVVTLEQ
Cellular tumor antigen p53 (Homo sapiens), sequence (P04637 whole entry, looked up): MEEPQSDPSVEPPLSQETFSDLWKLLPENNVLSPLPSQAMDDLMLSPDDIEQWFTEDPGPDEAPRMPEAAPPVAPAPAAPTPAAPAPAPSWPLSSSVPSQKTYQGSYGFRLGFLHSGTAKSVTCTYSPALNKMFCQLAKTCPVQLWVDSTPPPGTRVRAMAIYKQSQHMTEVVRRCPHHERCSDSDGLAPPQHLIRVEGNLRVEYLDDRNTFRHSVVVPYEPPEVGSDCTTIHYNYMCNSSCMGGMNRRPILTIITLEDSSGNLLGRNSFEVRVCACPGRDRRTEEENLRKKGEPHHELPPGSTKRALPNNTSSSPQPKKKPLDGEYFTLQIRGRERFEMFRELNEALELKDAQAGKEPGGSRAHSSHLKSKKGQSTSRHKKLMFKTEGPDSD
Transcriptional activator Myb (Homo sapiens), sequence (P10242 whole entry, looked up): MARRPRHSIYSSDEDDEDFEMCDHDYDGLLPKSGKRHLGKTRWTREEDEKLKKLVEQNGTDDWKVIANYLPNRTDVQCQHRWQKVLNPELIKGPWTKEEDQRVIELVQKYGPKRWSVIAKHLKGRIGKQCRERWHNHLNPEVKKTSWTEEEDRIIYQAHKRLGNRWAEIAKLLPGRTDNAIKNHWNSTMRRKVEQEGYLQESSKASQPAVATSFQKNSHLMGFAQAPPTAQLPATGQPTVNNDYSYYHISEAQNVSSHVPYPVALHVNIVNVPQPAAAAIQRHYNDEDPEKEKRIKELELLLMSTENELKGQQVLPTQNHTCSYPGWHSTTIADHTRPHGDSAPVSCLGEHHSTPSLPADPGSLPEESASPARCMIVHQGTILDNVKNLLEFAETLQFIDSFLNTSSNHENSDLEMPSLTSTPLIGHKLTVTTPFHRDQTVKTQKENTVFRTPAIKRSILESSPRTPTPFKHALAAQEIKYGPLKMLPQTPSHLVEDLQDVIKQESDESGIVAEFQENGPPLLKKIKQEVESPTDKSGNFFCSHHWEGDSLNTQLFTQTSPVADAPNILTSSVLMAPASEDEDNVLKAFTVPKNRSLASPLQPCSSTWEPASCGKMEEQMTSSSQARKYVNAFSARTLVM

In the case of `CCCCCCC(C)(C)C(=O)O`, the outcome [1] is reported as “inactive”, the outcome [2] is reported as “inactive” and the outcome [3] is reported as “inactive”. For the same compound, the outcome [4] was “inactive”, the outcome [5] was “inactive” and the outcome [6] was “inactive”. For the same compound, the outcome [7] was “inactive”, the AC50 [8] was 117 µM (active) and the outcome [9] was “inactive”. The outcome [10] was “inactive” and the AC50 [11] was 18 µM (active).

With `CC(C)[C@@H]1CC[C@@H](C)C[C@H]1O` the outcome [12] was “inactive”, the outcome [2] was “inactive” and the outcome [13] was “inactive”. For the same compound, the outcome [3] was “inactive”, the outcome [4] was “inactive” and the outcome [5] was “inactive”. The outcome [6] was “inactive”, the outcome [7] was “inactive” and the outcome [9] was “inactive”. The outcome [11] was “inactive”.

With `O=C(c1ccccc1)c1ccccc1` the outcome [14] was “inactive”, the outcome [2] was “inactive” and the outcome [3] was “inactive”. For the same compound, the outcome [6] was “inactive”, the outcome [9] was “inactive” and the AC50 [10] was 168 µM (active). For the same compound, the outcome [10] was “inactive”, the outcome [15] was “inactive” and the outcome [16] was “inactive”. For the same compound, the outcome [17] was “inactive” and the outcome [11] was “inactive”.

For `COC(=O)C(F)(F)C(F)(F)C(F)(F)C(F)(F)C(F)(F)F`, the outcome [12] was “inactive”, the outcome [2] was “inactive” and the outcome [13] was “inactive”. The outcome [3] was “inactive”, the outcome [4] was “inactive” and the outcome [5] was “inactive”. The outcome [6] was “inactive”, the outcome [7] was “inactive” and the outcome [8] was “inactive”. For the same compound, the outcome [9] was “inactive”, the outcome [10] was “inactive” and the outcome [11] was “inactive”.

For `CCCCCCCCCCCCOC(=O)c1cc(O)c(O)c(O)c1`, the outcome [14] was “inactive”, the outcome [2] was “inactive” and the outcome [3] was “inactive”. For the same compound, the outcome [4] was “inactive”, the outcome [5] was “inactive” and the outcome [7] was “inactive”. For the same compound, the AC50 [8] was 2.95 µM (active), the AC50 [9] was 11.1 µM (active) and the outcome [10] was “inactive”. The AC50 [11] was 43.9 µM (active).

For `NNC(=O)CCCCC(=O)NN`, the outcome [12] was “inactive”, the outcome [2] was “inactive” and the outcome [3] was “inactive”. The outcome [4] was “inactive”, the outcome [5] was “inactive” and the outcome [6] was “inactive”. For the same compound, the outcome [8] was “inactive”, the outcome [9] was “inactive” and the outcome [11] was “inactive”.

For `Brc1cc(Br)c(Oc2c(Br)cc(Br)c(Br)c2Br)cc1Br`, the outcome [14] was “inactive”, the outcome [2] was “inactive” and the outcome [3] was “inactive”. The outcome [4] was “inactive”, the outcome [5] was “inactive” and the outcome [6] was “inactive”. For the same compound, the outcome [7] was “inactive”, the outcome [8] was “inactive” and the outcome [9] was “inactive”. The outcome [10] was “inactive” and the outcome [11] was “inactive”.

With `C=CC(F)(F)C(F)(F)C(F)(F)C(F)(F)F` the outcome [12] was “inactive”, the outcome [1] was “inactive” and the outcome [13] was “inactive”. The outcome [3] was “inactive”, the outcome [4] was “inactive” and the outcome [5] was “inactive”. For the same compound, the outcome [7] was “inactive”, the outcome [9] was “inactive” and the outcome [10] was “inactive”. The outcome [11] was “inactive”.
